# Experimental data as given in the supplement of paper PMC12282887.
# ± gives the standard deviation of the averaged measurements.
# Experiments:
# Assay in all cases: promoter activity interaction Z-score (Lux/OD deviation from empty-vector control); higher = stronger promoter induction by the compound
# [1] = test system: E. coli BW25113 acrABp lux reporter
# Method in brief: (§1)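 E. coli BW25113 luxCDABE reporter strains grew at 37°C in 40 µl LB Lennox in 384-well plates, with OD600 and luminescence read every 30 min for 12 h. After integration over 0–8 h for wild type or 1–9 h for deletion strains, wells under 10% of the median growth value were removed. Each score is the Z-transformed residual of growth-normalised luminescence fitted against a control.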
# [2] = test system: E. coli BW25113 micFp lux reporter
# Method in brief: as §1
# [3] = test system: E. coli BW25113 ompFp lux reporter
# Method in brief: as §1
# [4] = test system: E. coli BW25113 robp lux reporter
# Method in brief: as §1
# [5] = test system: E. coli BW25113 soxSp lux reporter
# Method in brief: as §1
# [6] = test system: E. coli BW25113 tolCp lux reporter
# Method in brief: as §1
# [7] = 17.3 µg/ml, genetic background: wild type
# [8] = 17.3 µg/ml, genetic background: ΔmarA
# [9] = 17.3 µg/ml, genetic background: Δrob
# [10] = 17.3 µg/ml, genetic background: ΔsoxS
# [11] = 34.5 µg/ml, genetic background: wild type
# [12] = 34.5 µg/ml, genetic background: ΔmarA
# [13] = 34.5 µg/ml, genetic background: Δrob
# [14] = 34.5 µg/ml, genetic background: ΔsoxS
# [15] = 69.1 µg/ml, genetic background: wild type
# [16] = 69.1 µg/ml, genetic background: ΔmarA
# [17] = 69.1 µg/ml, genetic background: Δrob
# [18] = 69.1 µg/ml, genetic background: ΔsoxS
# [19] = 138.1 µg/ml, genetic background: wild type
# [20] = 138.1 µg/ml, genetic background: ΔmarA
# [21] = 138.1 µg/ml, genetic background: Δrob
# [22] = 138.1 µg/ml, genetic background: ΔsoxS
# [23] = 19.7 µg/ml, genetic background: wild type
# [24] = 19.7 µg/ml, genetic background: ΔmarA
# [25] = 19.7 µg/ml, genetic background: Δrob
# [26] = 19.7 µg/ml, genetic background: ΔsoxS
# [27] = 39.3 µg/ml, genetic background: wild type
# [28] = 39.3 µg/ml, genetic background: ΔmarA
# [29] = 39.3 µg/ml, genetic background: Δrob
# [30] = 39.3 µg/ml, genetic background: ΔsoxS
# [31] = 78.6 µg/ml, genetic background: wild type
# [32] = 78.6 µg/ml, genetic background: ΔmarA
# [33] = 78.6 µg/ml, genetic background: Δrob
# [34] = 78.6 µg/ml, genetic background: ΔsoxS
# [35] = 157.2 µg/ml, genetic background: wild type
# [36] = 157.2 µg/ml, genetic background: ΔmarA
smiles,measurement,setting,value
O=C(O)c1ccccc1O [Salicylate],promoter activity interaction Z-score,[1]; [7],-0.103 ± 0.014
same,promoter activity interaction Z-score,[1]; [8],-0.589 ± 0.63
same,promoter activity interaction Z-score,[1]; [9],-0.226 ± 0.24
same,promoter activity interaction Z-score,[1]; [10],-0.152 ± 0.11
same,promoter activity interaction Z-score,[1]; [11],-0.242 ± 0.057
same,promoter activity interaction Z-score,[1]; [12],-0.128 ± 0.11
same,promoter activity interaction Z-score,[1]; [13],-0.178 ± 0.057
same,promoter activity interaction Z-score,[1]; [14],-0.392 ± 0.55
same,promoter activity interaction Z-score,[1]; [15],-0.168 ± 0.043
same,promoter activity interaction Z-score,[1]; [16],-0.559 ± 0.22
same,promoter activity interaction Z-score,[1]; [17],-0.327 ± 0.03
same,promoter activity interaction Z-score,[1]; [18],-0.194 ± 0.22
same,promoter activity interaction Z-score,[1]; [19],1.16 ± 0.76
same,promoter activity interaction Z-score,[1]; [20],0.299 ± 0.12
same,promoter activity interaction Z-score,[1]; [21],0.954 ± 0.4
same,promoter activity interaction Z-score,[1]; [22],1.34 ± 0.39
same,promoter activity interaction Z-score,[2]; [7],0.432 ± 0.15
same,promoter activity interaction Z-score,[2]; [8],-0.066 ± 0.12
same,promoter activity interaction Z-score,[2]; [9],0.521 ± 0.42
same,promoter activity interaction Z-score,[2]; [10],0.0126 ± 0.12
same,promoter activity interaction Z-score,[2]; [11],0.534 ± 0.39
same,promoter activity interaction Z-score,[2]; [12],-0.0684 ± 0.18
same,promoter activity interaction Z-score,[2]; [13],0.624 ± 0.05
same,promoter activity interaction Z-score,[2]; [14],0.176 ± 0.22
same,promoter activity interaction Z-score,[2]; [15],0.858 ± 0.46
same,promoter activity interaction Z-score,[2]; [16],0.0541 ± 0.076
same,promoter activity interaction Z-score,[2]; [17],1.4 ± 0.11
same,promoter activity interaction Z-score,[2]; [18],0.648 ± 0.042
same,promoter activity interaction Z-score,[2]; [19],3.02 ± 0.49
same,promoter activity interaction Z-score,[2]; [20],0.477 ± 0.32
same,promoter activity interaction Z-score,[2]; [21],4.91 ± 0.15
same,promoter activity interaction Z-score,[2]; [22],3.15 ± 0.65
same,promoter activity interaction Z-score,[3]; [7],-0.258 ± 0.037
same,promoter activity interaction Z-score,[3]; [8],-0.336 ± 0.23
same,promoter activity interaction Z-score,[3]; [9],-0.349 ± 0.016
same,promoter activity interaction Z-score,[3]; [10],-0.27 ± 0.18
same,promoter activity interaction Z-score,[3]; [11],-0.259 ± 0.41
same,promoter activity interaction Z-score,[3]; [12],-0.439 ± 0.33
same,promoter activity interaction Z-score,[3]; [13],-0.523 ± 0.35
same,promoter activity interaction Z-score,[3]; [14],0.344 ± 0.3
same,promoter activity interaction Z-score,[3]; [15],-0.272 ± 0.29
same,promoter activity interaction Z-score,[3]; [16],-0.133 ± 0.11
same,promoter activity interaction Z-score,[3]; [17],0.0991 ± 0.22
same,promoter activity interaction Z-score,[3]; [18],0.35 ± 0.33
same,promoter activity interaction Z-score,[3]; [19],0.5 ± 0.64
same,promoter activity interaction Z-score,[3]; [20],-0.462 ± 0.05
same,promoter activity interaction Z-score,[3]; [21],0.991 ± 0.12
same,promoter activity interaction Z-score,[3]; [22],0.357 ± 1.6
same,promoter activity interaction Z-score,[4]; [7],0.135 ± 0.21
same,promoter activity interaction Z-score,[4]; [8],-0.248 ± 0.33
same,promoter activity interaction Z-score,[4]; [9],-0.0314 ± 0.15
same,promoter activity interaction Z-score,[4]; [10],-0.476 ± 0.16
same,promoter activity interaction Z-score,[4]; [11],-0.293 ± 0.019
same,promoter activity interaction Z-score,[4]; [12],0.052 ± 0.1
same,promoter activity interaction Z-score,[4]; [13],-0.218 ± 0.033
same,promoter activity interaction Z-score,[4]; [14],0.365 ± 0.091
same,promoter activity interaction Z-score,[4]; [15],-0.0138 ± 0.24
same,promoter activity interaction Z-score,[4]; [16],-0.259 ± 0.74
same,promoter activity interaction Z-score,[4]; [17],0.387 ± 0.029
same,promoter activity interaction Z-score,[4]; [18],-0.512 ± 0.077
same,promoter activity interaction Z-score,[4]; [19],-0.0563 ± 0.13
same,promoter activity interaction Z-score,[4]; [20],-0.611 ± 0.22
same,promoter activity interaction Z-score,[4]; [21],0.693 ± 0.087
same,promoter activity interaction Z-score,[4]; [22],-0.616 ± 0.21
same,promoter activity interaction Z-score,[5]; [7],0.0635 ± 0.14
same,promoter activity interaction Z-score,[5]; [8],-0.172 ± 0.0058
same,promoter activity interaction Z-score,[5]; [9],-0.0541 ± 0.36
same,promoter activity interaction Z-score,[5]; [10],-0.237 ± 0.017
same,promoter activity interaction Z-score,[5]; [11],-0.0796 ± 0.076
same,promoter activity interaction Z-score,[5]; [12],-0.219 ± 0.049
same,promoter activity interaction Z-score,[5]; [13],-0.0336 ± 0.1
same,promoter activity interaction Z-score,[5]; [14],-0.0124 ± 0.14
same,promoter activity interaction Z-score,[5]; [15],-0.0424 ± 0.045
same,promoter activity interaction Z-score,[5]; [16],-0.126 ± 0.076
same,promoter activity interaction Z-score,[5]; [17],0.239 ± 0.18
same,promoter activity interaction Z-score,[5]; [18],0.207 ± 0.22
same,promoter activity interaction Z-score,[5]; [19],0.0689 ± 0.0036
same,promoter activity interaction Z-score,[5]; [20],0.491 ± 0.041
same,promoter activity interaction Z-score,[5]; [21],0.434 ± 0.012
same,promoter activity interaction Z-score,[5]; [22],0.177 ± 0.4
same,promoter activity interaction Z-score,[6]; [7],-0.0562 ± 0.66
same,promoter activity interaction Z-score,[6]; [8],-0.946 ± 0.55
same,promoter activity interaction Z-score,[6]; [9],0.0451 ± 0.3
same,promoter activity interaction Z-score,[6]; [10],0.372 ± 0.27
same,promoter activity interaction Z-score,[6]; [11],-0.65 ± 0.46
same,promoter activity interaction Z-score,[6]; [12],-0.0216 ± 0.48
same,promoter activity interaction Z-score,[6]; [13],-0.226 ± 0.041
same,promoter activity interaction Z-score,[6]; [14],0.227 ± 0.47
same,promoter activity interaction Z-score,[6]; [15],-0.276 ± 0.26
same,promoter activity interaction Z-score,[6]; [16],-0.251 ± 0.18
same,promoter activity interaction Z-score,[6]; [17],0.839 ± 0.021
same,promoter activity interaction Z-score,[6]; [18],0.668 ± 1.5
same,promoter activity interaction Z-score,[6]; [19],2.05 ± 1
same,promoter activity interaction Z-score,[6]; [20],-0.89 ± 0.018
same,promoter activity interaction Z-score,[6]; [21],1.38 ± 2
same,promoter activity interaction Z-score,[6]; [22],0.806 ± 0.32
CC(=O)[C@H]1CC[C@H]2[C@@H]3CCC4=CC(=O)CC[C@]4(C)[C@H]3CC[C@]12C [Progesterone],promoter activity interaction Z-score,[1]; [23],-0.247 ± 0.13
same,promoter activity interaction Z-score,[1]; [24],-0.405 ± 0.19
same,promoter activity interaction Z-score,[1]; [25],-0.0328 ± 0.098
same,promoter activity interaction Z-score,[1]; [26],-0.282 ± 0.25
same,promoter activity interaction Z-score,[1]; [27],-0.262 ± 0.14
same,promoter activity interaction Z-score,[1]; [28],-0.838 ± 0.1
same,promoter activity interaction Z-score,[1]; [29],-0.217 ± 0.17
same,promoter activity interaction Z-score,[1]; [30],-0.38 ± 0.34
same,promoter activity interaction Z-score,[1]; [31],0.00448 ± 0.24
same,promoter activity interaction Z-score,[1]; [32],-0.886 ± 0.13
same,promoter activity interaction Z-score,[1]; [33],-0.151 ± 0.044
same,promoter activity interaction Z-score,[1]; [34],-0.0393 ± 0.056
same,promoter activity interaction Z-score,[1]; [35],-0.214 ± 0.34
same,promoter activity interaction Z-score,[1]; [36],0.269 ± 0.11
same,promoter activity interaction Z-score,"[1]; 157.2 µg/ml, genetic background: Δrob",0.191 ± 0.14
same,promoter activity interaction Z-score,"[1]; 157.2 µg/ml, genetic background: ΔsoxS",-0.315 ± 1
same,promoter activity interaction Z-score,[2]; [23],-0.103 ± 0.25
same,promoter activity interaction Z-score,[2]; [24],0.119 ± 0.028
same,promoter activity interaction Z-score,[2]; [25],0.0776 ± 0.12
same,promoter activity interaction Z-score,[2]; [26],0.434 ± 0.5
same,promoter activity interaction Z-score,[2]; [27],-0.0976 ± 0.35
same,promoter activity interaction Z-score,[2]; [28],0.123 ± 0.056
same,promoter activity interaction Z-score,[2]; [29],0.0868 ± 0.01
same,promoter activity interaction Z-score,[2]; [30],0.176 ± 0.29
same,promoter activity interaction Z-score,[2]; [31],-0.119 ± 0.33
same,promoter activity interaction Z-score,[2]; [32],0.21 ± 0.0092
same,promoter activity interaction Z-score,[2]; [33],-0.0152 ± 0.13
same,promoter activity interaction Z-score,[2]; [34],0.432 ± 0.42
same,promoter activity interaction Z-score,[2]; [35],-0.0937 ± 0.11
same,promoter activity interaction Z-score,[2]; [36],0.211 ± 0.14
